Screening results: PubChem BioAssay, National Center for Advancing Translational Sciences (NCATS)
PI5P4K alpha inh: qHTS for Inhibitors of phosphatidylinositol 5-phosphate 4-kinase (PI5P4K); Phosphatidylinositol 5-phosphate 4-kinase type-2 alpha (Homo sapiens), P48426; PI5P4Kalpha enzyme, ADP-Glo luminescence, 60 min; hits give low values; max response, %; 1.2% of 330,000 active; active = max response of -50% or lower; inconclusive = between -30% and -50%; inactive = -30% or higher; also: value at the top dose of about 77 µM; % is scaled to controls: 0 for no effect and ±100 for the full control effect
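Human PI5P4Kalpha with substrate in 0.038 M HEPES pH 7.4, 0.28 mM EGTA, 0.1% CHAPS, 5% DMSO; reaction started with 5 microM ATP (final), 60 min at room temperature. ADP formed read by ADP-Glo luminescence.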
PLK1 PBD block: qHTS for Inhibitors of PLK1-PDB (polo-like kinase 1 - polo-box domain): Primary Screen. Serine/threonine-protein kinase PLK1 (Homo sapiens), P53350. Plk1 PBD binding of FITC phosphopeptide, fluorescence polarization. Potency, µM, inactives show max response, negative = inhibition, hits mostly inhibitors. 2.8% of 360,000 active. AID 720504, 2013; also: potency is read from the fitted curve at half-maximal effect; series mostly up to about 57 µM; % is scaled to controls: 0 for no effect and ±100 for the full control effect; nearly all actives have a fitted effect of over 65% in size
Rango complex inh: qHTS Assay for Inhibitors of Rango (Ran-regulated importin-beta cargo) - Importin beta complex formation; Rango CFP/YFP FRET sensor + importin beta, 45 min; Potency, µM (doses to about 92.2 µM), inactives show top-dose inhibition of complex formation; 0.031% of 340,000 active; AID 540263, 2011; calls by dose curve;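 also: potency is read from the fitted curve at half-maximal effect; 0% = DMSO wells and 100% = buffer wells lacking importin beta; nearly all actives have a fitted effect of over 15% in size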
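FRET biosensor (snurportin 1 IBB flanked by EYFP and cerulean), 50 nM, with compound 5 min, then 0.125 microM importin beta in PBS, 1 mM DTT, 0.02% Tween-20, 0.1% BSA. CFP/YFP ratio read after 45 min at room temperature; pre-read flags interference.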
VDR inhibitor: Inhibitors of the vitamin D receptor (VDR): qHTS. VDR-SRC2-3 peptide fluorescence polarization, 2 h. Potency, µM, without a hit: max response, negative = inhibition, actives largely listed as inhibitors. 0.93% of 400,000 active; also: potency is read from the fitted curve at half-maximal effect; % is scaled to controls: 0 for no effect and ±100 for the full control effect
Target sequence (P11473 whole entry, looked up): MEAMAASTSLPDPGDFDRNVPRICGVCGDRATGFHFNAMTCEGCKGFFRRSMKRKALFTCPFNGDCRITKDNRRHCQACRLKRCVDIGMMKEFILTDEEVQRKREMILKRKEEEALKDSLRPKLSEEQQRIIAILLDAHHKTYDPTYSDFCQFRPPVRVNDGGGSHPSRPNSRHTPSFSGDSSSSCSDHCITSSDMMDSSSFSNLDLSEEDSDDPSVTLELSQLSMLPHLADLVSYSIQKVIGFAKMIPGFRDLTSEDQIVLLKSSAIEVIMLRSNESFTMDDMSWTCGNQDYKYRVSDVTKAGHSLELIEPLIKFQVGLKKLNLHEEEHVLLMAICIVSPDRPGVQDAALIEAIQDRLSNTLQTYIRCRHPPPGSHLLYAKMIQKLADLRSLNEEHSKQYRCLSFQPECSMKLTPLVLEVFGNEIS
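FP read-out; VDR + SRC2-3 coactivator peptide; 23 nl compound by pintool; 2 h RT incubation; reagents held at 4 deg C, protected from light.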
Rango release inh: qHTS Assay for Inhibitors of RanGTP induced Rango (Ran-regulated importin-beta cargo) - Importin beta complex dissociation; Potency, µM (doses to about 46.1 µM), without a hit: top-dose activity change, negative = inhibition; 0.071% of 340,000 active; Snurportin-1 (Homo sapiens) + GTP-binding nuclear protein Ran (Homo sapiens) + Importin …; Biochemical FRET Rango-importin beta, RanGTP-induced dissociation; calls by dose curve; also: potency is read from the fitted curve at half-maximal effect; % of control where 0% means no effect; nearly all actives have a fitted effect of over 45% in size
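Quantitative HTS using a FRET biosensor: 0.1 uM Rango, 0.25 uM importin beta, 0.6 uM Ran, 2 mM GTP, 0.2 uM RCC1 final, PBS with DTT, Tween-20 and BSA. Post-read taken 45 min after Ran addition.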
KAT2A inh: qHTS Assay for Inhibitors of GCN5L2 | Histone acetyltransferase KAT2A (Homo sapiens), Q92830 | GCN5L2 HAT assay, ThioGlo1 CoA-SH fluorescence | Potency, µM (doses to about 58.9 µM), without a hit: at the highest dose activity change, negative = inhibition, actives largely listed as inhibitors | 0.21% of 390,000 active | AID 504327, 2011; also: potency is read from the fitted curve at half-maximal effect; % is scaled to controls: 0 for no effect and ±100 for the full control effect
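GCN5L2 (20 nM) in 50mM HEPES pH 7.5, 0.1mM EDTA, 0.01% Tween-20 preincubated 15 min with compounds at room temperature. Reaction started with H3(1-25) 75uM, acetyl-CoA 70uM, ThioGlo1 50uM; CoA-thiol fluorescence (Ex340/Em540) read at 0 and 20 min.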
The depositor's hits bear a star. Most compounds without a hit are left out; they make up all but 3.6% or so of the library. Unless noted, calls follow the shape of the dose curve; as a rule, active = well fitted curve in the direction sought with a large enough effect; inconclusive = small, poorly fitted or top-dose-only effect, or another doubt; inactive = no such curve, though single readings can be large; an effect the other way counts as inactive or inconclusive.

What do the screens show for `Cc1nnc(SCc2nc3sc(C(=O)O)c(C)c3c(=O)[nH]2)s1`?
PI5P4K alpha inh: -61.7*; PLK1 PBD block: -21.3%; Rango complex inh: inconclusive; VDR inhibitor: 1.6%; Rango release inh: -12.5%; KAT2A inh: inconclusive

How did CCc1c(C)nc(SCC(=O)N2CCCCC2CC)[nH]c1=O (stereo unspecified) do in these assays?
PI5P4K alpha inh: -18.3; PLK1 PBD block: 23.8µM*; Rango complex inh: -0.4%; VDR inhibitor: inconclusive; Rango release inh: 42.3%; KAT2A inh: -18.2%

How did CCOc1ccc(NC(=O)c2sc(NC(C)=O)c(C(=O)OC)c2C)cc1 do in these assays?
PI5P4K alpha inh: -5.1; PLK1 PBD block: 0.2%; Rango complex inh: -5.4%; VDR inhibitor: -10.1%; Rango release inh: 4.3%; KAT2A inh: -18.1%

What do the screens show for `CCCCCCc1cc2cc(C(N)=O)c(=N)oc2cc1O`?
KAT2A inh: -26.8%

What do the screens show for `COc1cc(C2OC(=O)c3c2ccc(OC)c3OC)ccc1O` (stereo unspecified)?
KAT2A inh: -0.8%

Results for CC1=C(C(=O)OCC(Br)(Br)Br)C(c2cccc([N+](=O)[O-])c2)NC(=O)N1CCCC(=O)O (stereo unspecified) ?
PI5P4K alpha inh: -64.1*; PLK1 PBD block: -16.9%; Rango complex inh: -2.0%; VDR inhibitor: -15.8%; Rango release inh: -1.0%

Results for O=C(Nc1cccc(C(F)(F)F)c1)c1cnn(-c2cccc(F)c2)c1C1CCNCC1 ?
VDR inhibitor: -10.2%; KAT2A inh: 11.8%

How did COC(=O)CN1C(=O)S/C(=C/c2ccc(N3CCCCC3)o2)C1=O do in these assays?
PLK1 PBD block: 85.6%; Rango complex inh: inconclusive; VDR inhibitor: 31.6µM*; Rango release inh: inconclusive; KAT2A inh: -13.7%

How did CC(C)C(=O)N(c1cc2sc(=O)oc2c2ccccc12)S(=O)(=O)c1cccs1 do in these assays?
PLK1 PBD block: -22.3%; Rango complex inh: 5.8%; VDR inhibitor: 35.5µM*; Rango release inh: -5.7%; KAT2A inh: -29.3%

How did Cc1ccc(-n2c(CCC(=O)O)ccc2-c2cccs2)cc1Cl do in these assays?
VDR inhibitor: inconclusive; KAT2A inh: -2.2%

What do the screens show for `CCc1ccccc1NC(=O)Cn1c(=O)n(-c2ccc(C)cc2)c(=O)c2cc(OC)c(OC)cc21`?
VDR inhibitor: -5.1%; KAT2A inh: 1.4%

How did Cc1oc2cc(O)ccc2c(=O)c1-c1cnn(-c2ccccc2)c1 do in these assays?
PI5P4K alpha inh: 0.2; PLK1 PBD block: -7.3%; Rango complex inh: -0.3%; VDR inhibitor: 0.8%; Rango release inh: 0.7%; KAT2A inh: -4.2%

What do the screens show for `CCC(=O)OCc1cnc(C)c2oc(=O)c(C(=O)Nc3ccccc3C(F)(F)F)cc12`?
VDR inhibitor: -0.8%; KAT2A inh: -5.5%

How did O=C(Nc1nc(-c2ccccc2)cs1)c1cccnc1 do in these assays?
PLK1 PBD block: -9.5%; Rango complex inh: -2.3%; VDR inhibitor: 4.4%; Rango release inh: -0.5%; KAT2A inh: -3.9%

What do the screens show for `c1ccc(-c2[nH]ncc2-c2ccnc3ccccc23)nc1`?
VDR inhibitor: -5.8%; KAT2A inh: 12.0%

What do the screens show for `CC(=O)Oc1ccc2nc(-c3ccco3)oc(=O)c2c1`?
PI5P4K alpha inh: inconclusive; PLK1 PBD block: 26.7µM*; Rango complex inh: -1.0%; VDR inhibitor: inconclusive; Rango release inh: 3.5%; KAT2A inh: -9.3%

How did CNC(=S)NNC(=O)c1cccc(C(F)(F)F)c1 do in these assays?
PLK1 PBD block: -11.7%; Rango complex inh: inconclusive; VDR inhibitor: -1.9%; Rango release inh: inconclusive; KAT2A inh: -2.1%

How did Cc1ccc([N+](=O)[O-])cc1NC(=O)C(C)NS(=O)(=O)c1ccc(F)cc1 (stereo unspecified) do in these assays?
PI5P4K alpha inh: -2.6; PLK1 PBD block: 23.8µM*; Rango complex inh: 0.8%; VDR inhibitor: -5.5%; Rango release inh: 4.5%; KAT2A inh: -10.8%

Results for CCOC(=O)c1ccc(NS(=O)(=O)c2cc3c(cc2C)NC(=O)CO3)cc1 ?
PI5P4K alpha inh: -10.6; PLK1 PBD block: 29.9µM*; Rango complex inh: -0.7%; VDR inhibitor: -10.8%; Rango release inh: -18.6%; KAT2A inh: -0.7%

How did NS(=O)(=O)c1ccc(NC(=S)NCc2ccc3c(c2)OCO3)cc1 do in these assays?
PI5P4K alpha inh: 2.1; PLK1 PBD block: 21.2µM*; Rango complex inh: -1.0%; VDR inhibitor: 0.5%; Rango release inh: 12.1%; KAT2A inh: -27.1%

Results for O=C(NCCc1ccccc1)C(=O)NCC1CCCO1 (stereo unspecified) ?
PLK1 PBD block: -0.7%; Rango complex inh: 0.3%; VDR inhibitor: -5.7%; Rango release inh: -12.5%; KAT2A inh: -3.4%

Results for Cc1cccn2c(=O)c3cc(C(=O)NCc4ccccc4)c(=N)n(CCOCCO)c3nc12 ?
VDR inhibitor: -0.5%; KAT2A inh: -17.4%

What do the screens show for `COc1ccc(-c2cc3ccc(O)cc3oc2=O)cc1`?
PI5P4K alpha inh: -0.3; PLK1 PBD block: -4.9%; Rango complex inh: inconclusive; VDR inhibitor: 1.0%; Rango release inh: inconclusive; KAT2A inh: 31.6µM*

How did COc1cc(/C=C2\CCCc3c2nc2ccccc2c3C(=O)O)cc(OC)c1O do in these assays?
PI5P4K alpha inh: -12.1; PLK1 PBD block: 26.7µM*; Rango complex inh: -2.9%; VDR inhibitor: -23.5%; Rango release inh: -8.4%; KAT2A inh: -14.6%
